Shiga toxin inh = blocks Shiga toxin action in Vero cells; inhibition, % at 38.7 µM; Vero cells, Shiga toxin protein synthesis inhibition reporter; AID 2315; actives 9.2% (n = 290,000); in the data active = inhibition mostly above about 28%, no sharp cut-off; inactive = mostly below about 43%; note: 0% is about no effect
Pf growth 96h = inhibits malaria parasite growth, 96 h | P. falciparum luciferase reporter growth, 96 h | Potency, µM (doses to about 28.7 µM), inactives show at the top dose activity change, negative = inhibition, actives largely listed as inhibitors | actives 6.9% (n = 320,000) | AID 504834; note: potency is the fitted concentration of half-maximal effect; % is set by controls: 0 for no effect and ±100 for the full control effect
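Two parasite generations (96 h, 37 C, 5% CO2) of compound exposure in infected erythrocytes (0.05% parasitemia, 2% hematocrit). Luciferase-reporter P. falciparum; decreased luminescence indicates inhibited growth, aimed at apicoplast-acting delayed death.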
Cycloheximide cs = counter-screen for Shiga toxin inhibitors: cycloheximide protein synthesis inhibition; cell reporter, cycloheximide protein synthesis inhibition counterscreen; AID 2314; max response, %; actives 12% (n = 300,000); in the data active = max response mostly above about 13%, no sharp cut-off; inactive = mostly below about 14%; note: read at 38.3 µM for the half of the compounds with a filed dose; 0% is about no effect
Pf growth 48h = P. falciparum growth inhibition at 48 hours (one generation); P. falciparum luciferase growth in erythrocytes, 48 h; Potency, µM (highest dose often 28.7 µM), for the others: at the top dose activity change, negative = inhibition, hits mostly inhibitors; actives 5.9% (n = 310,000); note: potency is the fitted concentration of half-maximal effect; % is set by controls: 0 for no effect and ±100 for the full control effect
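Cell-based growth assay: transgenic P. falciparum expressing firefly luciferase, cultured in red cells within RPMI 1640 containing 0.5% w/v Albumax, 24 mM bicarbonate and gentamycin. A drop in luciferase activity indicates inhibition.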
Active calls of the source: *; ? = inconclusive; / = not tested or not shown; [ ] = dose if it differs, or a comment. The list is not random: actives were taken first. Their share in the collection is about 21%. Unless noted, calls come from the whole dose curve; as a rule, active = well fitted inhibition curve with a large enough effect; inconclusive = small, poorly fitted or top-dose-only effect, or another doubt; inactive = no such curve, though single readings can be large or run the other way.

SMILES | Shiga toxin inh | Pf growth 96h | Cycloheximide cs | Pf growth 48h
O=C1CN(C(=O)COC(=O)CCC(=O)c2ccc3c(c2)OCCO3)c2ccccc2N1 | 35 | -3% | 19* | -1%
Cc1ccc(CNCC(O)(c2ccccc2)c2ccccc2)cc1 | 23 | ? | 15* | ?
Cn1cc([N+](=O)[O-])c(C(=O)N/N=C\c2c[nH]c3ccccc23)n1 | -3 | 7% | 9 | 15%
Cc1cccc(NC(=O)CC2NCCNC2=O)c1 (configuration not stated) | 39 | 4% | 24* | /
COc1cc(OC)c(OC)cc1CCC(C)NC(=O)Cc1ccccc1 (configuration not stated) | -5 | -9% | 1 | -27%[0.00184 µM]
Cc1noc(C)c1CSc1ncnc2ccccc12 | -7 | / | -4 | /
O=C(NCc1cccs1)c1nn2cccnc2c1Cl | 56 | / | 22* | ?
CCc1cc2c(s1)N(CC(=O)OC)C(=O)CN=C2c1ccccc1OC | -6 | 8.3µM* | 11 | 7%
CCCCCCCCCCOC(=O)Cn1c(COc2ccc(Cl)cc2)[n+](C)c2ccccc21 | -11 | ? | -5 | ?
CCN1CC=C2C(C#N)=C(N)C(C#N)(C#N)C(c3cc(Cl)ccc3Cl)C2C1 (configuration not stated) | -8 | 0% | -6 | 8.3µM*
CCN(C(=O)CN1C(=O)S/C(=C\c2cccc(Cl)c2)C1=O)C1CCS(=O)(=O)C1 (configuration not stated) | 1 | 12µM* | -2 | ?
COc1cc(C(=O)O/N=C(\N)Cc2ccc([N+](=O)[O-])cc2)cc(OC)c1OC | 3 | ? | -1 | ?
Cc1ccc(C(=O)OCc2nnc(-c3ccccc3)o2)cc1S(=O)(=O)N1CCOCC1 | / | 1% | / | -7%
COc1ccc(C(=O)Nc2ccc(Cl)cc2C(=O)NCc2ccco2)cc1 | 21 | ? | 14* | ?
COc1ccc(NC(=O)Cc2nnc(SCC(=O)NC3=NCCS3)n2C)cc1 | -13 | 19% | -4 | 4%
COC(=O)c1sccc1Oc1c(Cl)cccc1[N+](=O)[O-] | -10 | 3% | -7 | 322%
N#Cc1cnn2c3c(cnc12)C(=O)N1CCc2ccccc2C1C3 (configuration not stated) | -4 | 8% | -4 | 0%
O=C(Nc1ccccc1)c1nccn1Cc1ccc(F)cc1 | 64* | 63% | 28* | 31%
COc1ccc(O)c(/C=N/NC(=O)c2ccc(OCc3cccc(Br)c3)cc2)c1 | 7 | 11% | 6 | 1.7µM*
CC1(C)Cc2c(sc3nc4n(-c5ccccc5)cnn4c(=O)c23)CO1 | -6 | 5% | -2 | ?
Cc1ccccc1NC(=O)C1CCN(c2cc(-c3ccccc3)nc3ncnn23)CC1 | 8 | -19% | -2 | 7.4µM*
OCCN1CCN(C(=S)Nc2cccc(C(F)(F)F)c2)CC1 | 3 | 97% | -4 | -9%
Cc1ccc(-n2c(Cl)c(Cl)nc(Cl)c2=O)cc1 | -3 | ? | -6 | -25%
CCOC(=O)c1c(NC(=O)C2c3ccccc3Oc3ccccc32)sc(C(=O)N(CC)CC)c1C | 18 | 0.93µM* | 8 | 1.5µM*
CC(=O)N1CCN(S(=O)(=O)c2cccc(C(=O)Nc3ccc4c(c3)CCC4)c2)CC1 | 4 | ? | 9 | ?
SMILES | Shiga toxin inh | Pf growth 96h | Cycloheximide cs | Pf growth 48h
CN(C)c1ccc(S(=O)(=O)N2CCCCC2)cc1NC(=O)C1=COCCO1 | -5 | ? | -2 | -14%
O=C(CCN1CCN(c2ccccc2)CC1)NNC(=S)Nc1ccccc1Cl | -11 | 12% | 5 | -8%
Cc1nn(C2CCS(=O)(=O)C2)c(Cl)c1/C=C/C(=O)OCC(=O)c1cc(C)n(-c2ccc(F)cc2)c1C (configuration not stated) | 8 | ? | 3 | 15µM*
Cc1ccc(C(=O)NCC(c2ccco2)N2CCc3ccccc32)cc1C (configuration not stated) | / | ? | / | 9.3µM*
CC(=O)c1ccc(OCc2cc(C(=O)N3CCN4CCCC4C3)no2)cc1 (configuration not stated) | 1 | 1% | -1 | -13%
Cn1cc([N+](=O)[O-])c(C(=O)N(Cc2ccccc2)Cc2ccccc2)n1 | -6 | 13% | -3 | 0%
CCN(CC)C(=O)c1cc2sc3ccccc3c2s1 | 106* | -20% | 71* | 129%
Cc1cc(NC(=O)CSc2nnnn2-c2ccc(C(C)C)cc2)no1 | 2 | ? | -5 | 19%
Cc1cc(NS(=O)(=O)c2ccc(NC(=O)c3cc(-c4cccnc4)nc4ccc(Cl)cc34)cc2)no1 | -12 | 26% | -4 | 1%
COc1cc(C2CC(=O)Oc3c(C(CCN4CCN(c5ccccc5)CC4)c4ccc(N(C)C)cc4)c(OC)cc(OC)c32)cc(OC)c1OC (configuration not stated) | -2 | 4.1µM* | -4 | 4.1µM*
CC1Cc2ccccc2N1C(=O)CSc1ncc(-c2ccc(F)cc2)n1C (configuration not stated) | 75* | 26% | 61* | 79%
CN(C(=O)c1ccccc1Cl)c1ccccc1C(=O)NCCc1ccccc1 | 1 | -5% | 8 | -18%
O=C1C(=O)N(c2nccs2)C(c2ccccc2)/C1=C(\O)c1ccc2c(c1)OCCO2 (configuration not stated) | 22 | -29% | 15 | -16%
